Sampled rows, rich in hits. Any-hit rate of the full collection: about 4.4%.
D1 PAM: human D1 dopamine receptor positive modulation; P21728; HEK293 TREx D1 cells, calcium flux, dopamine EC20 potentiation; potentiation, % at 10 µM; 360,000 tested, 0.036% active; AID 504651; in the data active means potentiation above about 30%; further: 0% is about no effect
Target sequence (P21728 whole entry, looked up): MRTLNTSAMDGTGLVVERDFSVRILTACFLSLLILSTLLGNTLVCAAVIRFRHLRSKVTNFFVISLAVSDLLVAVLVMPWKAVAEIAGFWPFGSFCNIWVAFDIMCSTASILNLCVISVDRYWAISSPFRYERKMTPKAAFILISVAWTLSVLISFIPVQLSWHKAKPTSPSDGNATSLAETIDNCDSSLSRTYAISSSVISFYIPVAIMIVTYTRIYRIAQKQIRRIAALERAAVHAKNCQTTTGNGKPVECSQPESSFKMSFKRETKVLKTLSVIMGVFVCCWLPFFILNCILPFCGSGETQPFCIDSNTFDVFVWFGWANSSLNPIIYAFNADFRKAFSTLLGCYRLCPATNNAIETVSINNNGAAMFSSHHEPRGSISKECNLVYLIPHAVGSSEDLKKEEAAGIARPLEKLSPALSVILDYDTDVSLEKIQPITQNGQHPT
D1 antagonist: antagonists of human D1 dopamine receptor. HEK293 TREx D1 cells, calcium flux, dopamine EC80; stronger effect = lower value. P21728. 360,000 tested, 3.2% active. activity change, negative = inhibition, % at 10 µM; in the data active means activity change below about -30%; further: on the % scale 0 is the no-effect control and ±100 the full control effect
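Cells carrying a force-coupled, tetracycline-inducible human D1 receptor report calcium flux. Each well gets a 10 s baseline, compound with 180 s monitoring, then an EC80 dopamine stimulus with a second 180 s kinetic read.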
D1 ag: human D1 receptor agonism; 360,000 tested, 1% active; activation, % at 2 µM; HEK293 T-REx D1 cells, calcium flux, agonist mode; P21728; further: 0% is about no effect
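Inducible HEK293 T-REx D1 cells, force-coupled to calcium signalling, were plated at 4000 cells/well with tetracycline and held overnight at 30 C. After no-wash calcium dye loading, compound-evoked calcium rise over 180 s flagged agonists.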
USP1 inh: inhibitors of human USP1/UAF1 deubiquitinase. O94782. recombinant USP1/UAF1, Ub-Rhodamine cleavage fluorescence. Potency, µM (highest dose often 57.1 µM), for the others: at the highest dose activity change, negative = inhibition, actives largely listed as inhibitors. AID 743255. 390,000 tested, 0.23% active; active means well fitted inhibition curve with a large enough effect; inconclusive means small, poorly fitted or top-dose-only effect; inactive means no such curve, though single readings can be large or run the other way; further: potency means the concentration at half of the fitted maximal effect; on the % scale 0 is the no-effect control and ±100 the full control effect; nearly all actives have a fitted effect of over 60% in size
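In this screen, compounds sit with the deubiquitinase complex (1nM) for 15 min at room temperature before Ub-Rho is added at 150nM final. Fluorescence rise is then followed for 6 reads every 60 seconds.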
TRHR agonist: TRH receptor (human) agonism | 360,000 tested, 0.18% active | TRHR cells, calcium flux fluo-8, FDSS agonist mode | AID 493084 | P34981 | activation, % at 2 µM; further: 0% is about no effect
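Steps: seed TRHR cells overnight; add fluo-8 no-wash Ca dye, RT 30 min–1.5 h; record 10 s baseline; pin-transfer compounds; monitor fluorescence 1 cycle/s for the agonist window. Calcium increases flag candidate agonists.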
TRHR PAM: TRH receptor (human) allosteric enhancement; AID 493056; TRHR cells, fluo-8 calcium fluorescence, EC20 TRH enhancement; enhancement, % at 2 µM; 360,000 tested, 0.66% active; in the data active means enhancement above about 30%; further: 0% is about no effect
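Enhancer read-out: after compound pinning and an initial kinetic agonist-mode read, an EC20 of TRH (10 nM final) was injected and fluo-8 calcium signal (Ex 480/Em 530) followed at 1 s/cycle for 100 cycles in TRHR-expressing cells.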
An asterisk follows results filed as active; u = inconclusive. Unless noted, no stated cut-off is given here; in the data, active means activation above about 30%; inactive means the rest.

SMILES | D1 PAM | D1 antagonist | D1 ag | USP1 inh | TRHR agonist | TRHR PAM
CCn1c(C)c(C)c2cc(C(=O)NCc3ccc(F)cc3)ccc21 | -4 | 16 | 34* | -10% | -1 | 5
CCn1cc(CN2CCC(C(=O)Nc3cccc(-c4cccc(OC)c4)c3)CC2)cn1 | 3 | -3 | 2 | -6% | 0 | 4
Cc1ccc(-c2csc(NC(=O)CSc3nc4ccccc4o3)n2)cc1 | -4 | -35* | 4 | -15% | 1 | -1
COc1cc(N)c(Cl)cc1NC(=O)c1ccccc1 | -4 | -55* | 4 | 4% | 0 | 7
Cc1cc(S(=O)(=O)NC2CCCCC2)ccc1-n1cnnn1 | -5 | -30* | 10 | -12% | 2 | -8
COCCn1c(N)c(C(=O)NS(=O)(=O)c2ccc(C)cc2)c(=O)[nH]c1=O | 1 | -32* | 7 | 4% | 0 | -3
Cn1cnnc1SCC(=O)c1c(N)n(Cc2ccccc2)c(=O)n(C)c1=O | -7 | -60* | 0 | u | 0 | -7
CCOC(=O)c1c(C)c(C(=O)NCCc2ccc(OC)cc2)c(C)n1C | -6 | 5 | -1 | -21% | 0 | -6
COc1ccc(N(Cc2nnc3n2CCCCC3)C(=O)Nc2ccc(Cl)cc2)cc1Cl | -3 | -11 | 1 | -24% | 0 | -2
Cc1cccc(C(=O)NC(NCc2ccco2)C(Cl)(Cl)Cl)c1 (configuration not stated) | -8 | -1 | 4 | -18% | 0 | -3
Cc1ccccc1Nc1sc(C(=O)c2ccc3c(c2)OCO3)c(N)c1S(=O)(=O)c1ccccc1 | 2 | 0 | 6 | -14% | 1 | 1
CCOC(=O)C1CCCN(S(=O)(=O)c2csc(C(N)=O)c2)C1 (configuration not stated) | 3 | -1 | 3 | -3% | 0 | -1
CCCCOC(=O)c1ccc(Nc2nc3ccccc3c3nnc(C)n23)cc1 | -4 | -55* | 5 | -30% | 1 | -5
CCOC(=O)/C(=N\Nc1ccccc1[N+](=O)[O-])c1csc(N)n1 | -1 | -8 | 0 | -17% | 0 | 0
CCn1nc(C)c(CCN(C)C(=O)Nc2cc(Cl)ccc2C)c1C | 0 | 6 | 0 | -25% | 0 | 4
CCOCCCNC(=O)C1CCCN(Cc2nc(-c3ccc(CC)cc3)oc2C)C1 (configuration not stated) | -4 | -2 | 3 | -13% | -1 | 32*
N#Cc1cc(C(=O)c2cc(F)ccc2O)cn(Cc2ccccc2)c1=O | -13 | -33* | 21 | 3% | 5 | -4
CSC1=C(C#N)C(c2ccccc2Cl)C2=C(N1)c1ccccc1C2=O (configuration not stated) | -7 | -42* | -1 | -23% | 0 | 9
CC[C@H](C)[C@@H](C(=O)NCCCCCCCCCCC(=O)N1CCN(C(=O)OC(C)(C)C)CC1)n1cc(CCCCCNC(=O)OC(C)(C)C)nn1 | -9 | -31* | 12 | -31% | 1 | -4
Cc1cn2c(=O)cc(COC(=O)c3ccc(NC(=O)c4ccccc4C)cc3)nc2s1 | 0 | -2 | 0 | -17% | -1 | 0
Cc1csc(SCC(=O)Nc2sc3c(c2C#N)CCC3)n1 | -4 | -31* | 1 | -8% | 0 | -8
COc1ccc(-c2nc3c(c(SCC(=O)N4CCCCC4)n2)Cc2c(CO)cnc(C)c2O3)cc1 | -6 | 4 | 2 | -13% | 0 | 14
COC(=O)c1ccc(N2CCc3ccccc32)c([N+](=O)[O-])c1 | 3 | -14 | 0 | -24% | 0 | -3
Cc1ccc(S(=O)(=O)Nc2ccc(O)c(Sc3ncn[nH]3)c2)cc1 | 16 | 11 | 1 | u | 0 | 4
O=C(NCCc1cccs1)C1CC(c2cccc(F)c2)=NO1 (configuration not stated) | -6 | -7 | 40* | -10% | -2 | -3
SMILES | D1 PAM | D1 antagonist | D1 ag | USP1 inh | TRHR agonist | TRHR PAM
CCOC(=O)N1CCc2c(sc(NCc3ccc(OC)c(Br)c3)c2C(=O)Nc2cc(OC)ccc2OC)C1 | -4 | -2 | 2 | -7% | 0 | -3
O=C1C(=C(c2ccccc2)c2ccccc2)Nc2ccccc21 | -12 | -7 | 36* | -17% | 0 | -12
CCCCn1c(NS(=O)(=O)c2ccc(C)cc2)c(S(=O)(=O)c2ccccc2)c2nc3ccccc3nc21 | 5 | 3 | 1 | 28µM* | 0 | -4
CCNC(=S)Nc1ccc(N(c2ccccc2)C(C)C)cc1 | -8 | -1 | 1 | -20% | 0 | 3
COC(=O)CNC(=O)c1cccc(Cl)c1 | -4 | -32* | 4 | -21% | 0 | -3
Cc1ccc(Cl)cc1NC(=O)C1CCN(c2nc3ccccc3n3cccc23)CC1 | -2 | 7 | 0 | u | 0 | 15
CC1CCC(NC(=O)c2ccc3c(c2)N(Cc2ccccc2F)C(=O)c2ccccc2S3=O)CC1 (configuration not stated) | -2 | -8 | 17 | -31% | 0 | -7
CCOCCCNC(=O)c1cn(C)c2ccc(S(=O)(=O)N3CCCC3)cc2c1=O | -3 | 10 | 4 | -20% | 0 | -3
CC(NCc1ccc(-c2ccccc2)cc1)C(O)c1ccccc1 (configuration not stated) | -4 | 56 | 200* | -19% | 1 | 8
CC(C)n1c(NCc2ccc(Cl)cc2)nc2ccccc21 | 0 | 4 | 1 | -11% | 0 | 40*
Cc1csc(Nc2cccc3ccccc23)n1 | -6 | -46* | 0 | 3% | 0 | 11
COc1ccccc1N1CCN(C(=O)c2cnn(-c3cccc(Cl)c3)c2C2CCN(C(=O)OC(C)(C)C)CC2)CC1 | -3 | 2 | 1 | -20% | 0 | -3
O=S(=O)(Cc1cc(-c2ccccc2Cl)no1)c1ccccc1 | -9 | -21 | 37* | -11% | 0 | 20
O=C(Nc1ccccc1)c1cccc(N2C(=O)C3C4C=CC(C5CC45)C3C2=O)c1 (configuration not stated) | 4 | -38* | 10 | -24% | 0 | 0
COc1ccc(Cn2ccc3nc(C)c(C(=O)N4CCN(c5cccc(OC)c5)CC4)cc3c2=O)cc1 | 0 | -13 | 3 | -23% | 0 | -2
CCOC(=O)c1c(NC(=O)CCCOc2ccc(C(C)(C)C)cc2)sc2c1CCCC2 | -1 | -2 | 0 | -21% | 0 | -2
CCOc1ccccc1CNC(=O)C1CCN(C(=O)N2CCOc3ccc(Cl)cc32)CC1 | -1 | 4 | 1 | -3% | 0 | -7
